Assay results taken from the supplement of paper PMC3334620.
In all, about 33,000 sequences were measured (“E-score (-0.5 to 0.5)”: median about -0.012, highest 2% from about 0.29 on). Many of the other results were omitted from the sample, so the highest values are more common in it than they were.

target: T1, Ybr033w (UniProt P38073); experiment: PBM E-score (8-mer binding enrichment) (E-score (-0.5 to 0.5)); higher = stronger / more preferred TF binding; conditions: protein concentration: 200 nM; construct: GST-full length
T1 sequence: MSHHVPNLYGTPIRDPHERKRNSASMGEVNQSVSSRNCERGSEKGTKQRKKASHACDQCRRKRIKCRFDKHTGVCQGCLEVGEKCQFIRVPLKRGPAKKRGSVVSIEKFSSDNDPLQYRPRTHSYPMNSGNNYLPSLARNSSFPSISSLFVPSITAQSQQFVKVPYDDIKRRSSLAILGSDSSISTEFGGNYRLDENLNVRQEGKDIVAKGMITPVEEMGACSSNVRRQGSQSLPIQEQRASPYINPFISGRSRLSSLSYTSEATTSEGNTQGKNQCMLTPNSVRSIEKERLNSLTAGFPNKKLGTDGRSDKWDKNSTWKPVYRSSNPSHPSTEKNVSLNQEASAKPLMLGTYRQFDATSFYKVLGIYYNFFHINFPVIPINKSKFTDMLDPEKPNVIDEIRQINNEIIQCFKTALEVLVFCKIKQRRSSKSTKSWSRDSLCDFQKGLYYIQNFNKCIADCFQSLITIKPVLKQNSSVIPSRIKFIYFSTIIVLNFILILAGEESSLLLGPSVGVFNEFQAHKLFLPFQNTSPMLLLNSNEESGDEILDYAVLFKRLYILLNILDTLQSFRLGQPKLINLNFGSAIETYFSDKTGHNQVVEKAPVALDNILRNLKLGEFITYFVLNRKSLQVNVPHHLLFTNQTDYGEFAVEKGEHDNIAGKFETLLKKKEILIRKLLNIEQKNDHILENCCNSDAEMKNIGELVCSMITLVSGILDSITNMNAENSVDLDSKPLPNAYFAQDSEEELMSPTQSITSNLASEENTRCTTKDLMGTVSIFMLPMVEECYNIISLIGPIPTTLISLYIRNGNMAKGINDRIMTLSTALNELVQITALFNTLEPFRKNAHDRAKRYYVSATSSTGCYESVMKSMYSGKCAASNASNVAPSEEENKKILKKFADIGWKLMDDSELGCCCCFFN
How it was run: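 Universal all-10-mer Agilent arrays, double-stranded by primer extension on fresh or once-stripped slides, were probed with about 100-200 nM GST-tagged yeast transcription factors made by PURExpress. Fluorescent anti-GST detected bound protein, and masliner normalised the scans. E-scores from the Universal PBM Analysis Suite were given to each ungapped eight-base word pooled with its reverse complement.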

Point of comparison: GAAAAAAA, “PBM E-score” value 0.37. Against it:
- TAACCAAA — lower, 0.186
- CGGAGGGA — lower, -0.057
- CGTCTTCC — lower, -0.215
- ATTACTCC — lower, 0.23
- ATTACTTA — lower, 0.35
- ATTACTCG — lower, 0.132
- CTTACTTA — lower, 0.0259
- ATTACTGA — lower, 0.169
- ATTACTCA — lower, 0.296
- CACCAGTC — lower, -0.196
- CAAAGTAA — lower, 0.186
- ACAAGTTA — lower, 0.185
- AAAAGTTT — lower, 0.266
- GAAAGTTC — lower, -0.0203
- AAAAGTAT — lower, 0.13
- AAAAGTTG — lower, 0.133
- CAAAGTTA — lower, 0.279
- TAAAGTTA — lower, 0.358
- AAAAGTTA — lower, 0.288
- GAAAGTTA — lower, 0.218
- AAAAGTTC — higher, 0.373
- AAAAGTAA — lower, 0.314
- ACGGTGGC — lower, -0.095
- CGGCCATA — lower, -0.17
- CTATCCAG — lower, 0.062
- AGTGGTTC — lower, 0.00899
- TGAGCCCA — lower, -0.0977
- GTTCTGCA — lower, -0.173
- AGAACTAG — lower, -0.084
- CTCTGCGC — lower, -0.118
- TAGACGCA — lower, -0.0494
- CCGCTTGA — lower, -0.162
- GCCTTTCC — lower, -0.254
- CAAATATA — lower, 0.281
- GAAATACA — lower, 0.14
- TAAATACA — lower, 0.229
- GAAATATC — lower, 0.231
- TAAATATA — lower, 0.353
- GAAATATA — lower, 0.327
- GGCCAATA — lower, -0.0498
- AAAGCTCT — lower, -0.262
- CAATGCTA — lower, 0.115
- CTCCATGA — lower, 0.0454
- TAGACAGA — lower, 0.157
- AATCAATA — lower, 0.334
- TATCAATA — lower, 0.257
- GATCAATA — lower, 0.329
- AATCAATC — lower, 0.0849
- AATCAAAA — lower, 0.225
- CATCAAAA — lower, 0.108
- GATCAAAA — lower, 0.296
- GATCAATC — lower, 0.184
- AATCAATT — lower, 0.247
- AGGGTAAG — lower, 0.0154
- CCTAGGAC — lower, -0.087
- AAAGCAAT — lower, 0.16
- ACCCCCTG — lower, -0.454
- CTGGAACC — lower, -0.209
- CTGGAATC — lower, -0.00413
- CTGGAATA — lower, 0.355
- ATGGAATC — lower, 0.198
- ATGGAATA — lower, 0.316
- CTGGAAGA — lower, 0.189
- CTGGAACA — lower, 0.31
- GTGGAATA — lower, 0.262
- ATGGAACA — lower, 0.182
- ATGTGGAA — lower, 0.235
- CCGGGTGC — lower, -0.181
- CCCTTTGC — lower, -0.134
- GGCCTAAC — lower, -0.013
- CACAGAGC — lower, -0.121
- ATACGTAT — lower, 0.207
- AGGATCAG — lower, -0.166
- AGGATCAC — lower, -0.0786
- TGGATCCA — lower, -0.0233
- AGGATCAA — lower, 0.317
- GGGATCAA — lower, 0.242
- TGGATCAA — higher, 0.377
- AAGAGTAT — lower, 0.00192
- AATAACCC — lower, 0.203
- GCACTTCC — lower, -0.149
- GAGAAAAA — lower, 0.155
- AAAAAAAG — lower, 0.273
- AAAAAAAA — lower, 0.353
- GAAAAAAC — lower, 0.265
- AAAAAAAC — lower, 0.24
- AGATCTTC — lower, 0.137
- AAGGATTG — lower, 0.126
- ACTCAACA — lower, 0.146
- CTTCTCCA — lower, -0.214
- ACCCAGGG — lower, -0.287
- ACTCGAAG — lower, -0.242
- CTGGTCCA — lower, -0.17
- GTTCCTAA — lower, 0.125
- GATATAGC — lower, 0.156
- ATATGAGC — lower, -0.0174
- ATTTTACC — lower, 0.362
- ATTTTACA — lower, 0.0461
- AATTTACG — lower, 0.232
- CTTTTACC — lower, 0.101
- ATTTTACG — lower, 0.328
- AATTTACC — lower, 0.103
- CCATTAGA — lower, -0.14
- CTGATAGC — lower, -0.0429
- TGTTCTAA — lower, 0.181
- TAGATCTA — lower, 0.19
- ATTCACAG — lower, 0.0908
- GTTCACAA — lower, 0.18
- ATTCACAA — lower, 0.294
- ATGAGGGG — lower, -0.206
- GAAAATAC — lower, 0.252
- AAAAATAG — lower, 0.296
- ACAAATAT — lower, 0.287
